Data reported in PubChem BioAssay (Tox21).
Results filed as inconclusive are left out. Active and inactive are the calls of the source. Unless noted, the call rests on the fitted dose curve; in most records, active means well fitted curve in the direction sought with a large enough effect in the repeat runs; inconclusive means weak or mixed curves; inactive means no such curve, though single readings can be large; an effect the other way counts as inactive or inconclusive.

How the values were obtained:
[1] = qHTS assay to identify small molecule agonists of the hypoxia (HIF-1) signaling pathway - cell viability counter screen (AID 1224844; calls by dose curve; further: nearly all actives have a fitted effect of over 50% in size)
Method in brief: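 HRE-bla ME-180 cells in medium with 0.5% dialyzed FBS were preincubated 5 hrs at 37C, exposed to compounds for 17 hrs, then viability was read as CellTiter-Glo luminescence after 30 min at room temperature, in the reporter wells.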

[2] = qHTS assay to identify small molecule agonists of H2AX (AID 1224845; active means well fitted activation curve with a large enough effect in the signal ratio in the repeat runs, not every such curve was filed as active; the % refers to the signal ratio)
Method in brief: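 Phospho-H2AX Ser139 measured by HTRF (ex 320 nm; em 665 and 620 nm) after 24 hr antibody incubation. Compounds, 15 concentrations, 0.76% DMSO, were applied to CHO-K1 cells for 3hr at 37C before lysis.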

[3] = qHTS assay to identify small molecule agonists of the hypoxia (HIF-1) signaling pathway (AID 1224846; active means well fitted activation curve with a large enough effect in the signal ratio in the repeat runs, not every such curve was filed as active; the % refers to the signal ratio)
Method in brief: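 HRE-bla ME-180 cells (beta-lactamase reporter under hypoxia response element) were plated at 2,000 cells/well in medium with 0.5% dialyzed FBS, rested 5 hrs, then given compounds in DMSO for 17 hrs at 37C, 5% CO2. Reporter induction was read with CCF4-AM FRET substrate.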

[4] = qHTS assay to identify small molecule agonists of H2AX - cell viability counter screen (AID 1224847; calls by dose curve;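 further: wild-type CHO-K1 cells; top concentration of the series differs between compounds; nearly all actives have a fitted effect of over 30% in size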)
Method in brief: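 For this counter screen, overnight-attached CHO-K1 cells received test compounds (15 concentrations, 0.76% DMSO final); 3 hr later at 37C, CellTiter-Glo reagent was added and luminescence recorded after 30 min at room temperature.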

[5] = A CellTox Green Cytotoxicity Assay to monitor cytotoxicity in HEK293 cells - 0 hour (AID 1224869); further: nearly all actives have a fitted effect of over 50% in size
Method in brief: (§1)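 HEK293 cells premixed with CellTox Green dye were seeded at 600 cells/well and left 5 h at 37 C/5% CO2 before pin transfer of 23 nL compound in DMSO. Fluorescence from dye bound to dead-cell DNA was read during 40 h treatment.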

[6] = qHTS RealTime-Glo MT Cell Viability Assay in HepG2 cells - 40 hour (AID 1224870); further: nearly all actives have a fitted effect of over 50% in size
Method in brief: (§2)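 Real-time viability: cells seeded at 600 per well together with NanoLuc and cell-permeant prosubstrate, compounds added after 5 h incubation. Luminescence tracked at 0, 8, 16, 24, 32 and 40 h of exposure.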

[7] = A CellTox Green Cytotoxicity Assay to monitor cytotoxicity in HEK293 cells - 40 hour (AID 1224871); further: nearly all actives have a fitted effect of over 45% in size
Method in brief: as §1

[8] = qHTS RealTime-Glo MT Cell Viability Assay in HepG2 cells - 8 hour (AID 1224873); further: nearly all actives have a fitted effect of over 55% in size
Method in brief: as §2

[9] = A CellTox Green Cytotoxicity Assay to monitor cytotoxicity in HEK293 cells - 24 hour (AID 1224875); further: nearly all actives have a fitted effect of over 45% in size
Method in brief: as §1

[10] = A CellTox Green Cytotoxicity Assay to monitor cytotoxicity in HepG2 cells - 16 hour (AID 1224876); further: nearly all actives have a fitted effect of over 45% in size
Method in brief: (§3)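 HepG2 cells were seeded together with the CellTox Green dye at 600 cells/well, left 5 h at 37 C/5% CO2, then given compounds in DMSO. Fluorescence from dye bound to dead-cell DNA was read repeatedly over 40 h of treatment at 37 C.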

[11] = A CellTox Green Cytotoxicity Assay to monitor cytotoxicity in HepG2 cells - 24 hour (AID 1224878); further: nearly all actives have a fitted effect of over 45% in size
Method in brief: as §3

[12] = A CellTox Green Cytotoxicity Assay to monitor cytotoxicity in HepG2 cells - 40 hour (AID 1224879); further: nearly all actives have a fitted effect of over 40% in size
Method in brief: as §3

[13] = qHTS RealTime-Glo MT Cell Viability Assay in HEK293 cells - 0 hour (AID 1224880); further: nearly all actives have a fitted effect of over 45% in size; further: potency means the concentration at half of the fitted maximal effect; on activity change, negative = cytotoxicity: top concentration of the series differs between compounds
Method in brief: (§4)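 HEK293 cells mixed with RealTime-Glo reagents (NanoLuc plus cell-permeant prosubstrate) at 600 cells/well, preincubated 5 h at 37 C/5% CO2, then given 23 nL compound in DMSO. Nonlytic luminescence from viable cells was read at 0, 8, 16, 24, 32 and 40 h.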

[14] = qHTS assay to identify small molecule antagonists of the estrogen related receptor (ERR) signaling pathway from Tox21 library (AID 1224848); further: nearly all actives have a fitted effect of over 50% in size
Method in brief: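 Reading was by luminescence 30 min after ONE-Glo addition. Before that, ERR cells at 2,000 per well had rested 6 h at 37 C/5% CO2 and then received pin-tooled compounds in DMSO for 18 h at 37 C.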

[15] = qHTS assay to identify small molecule agonists of the estrogen related receptor (ERR) signaling pathway from Tox21 library (AID 1224849; calls by dose curve; further: nearly all actives have a fitted effect of over 15% in size); conditions: ERR reporter cell line, ONE-Glo luciferase, 18 h; at 92.4 µM (top of the series) unless noted
Method in brief: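 ERR reporter cell line (NTP) seeded, rested 6 h at 37 C/5% CO2, then pinned with Tox21 compounds in DMSO. After 18 h at 37 C, ONE-Glo luciferase luminescence was read following 30 min at room temperature.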

[16] = qHTS RealTime-Glo MT Cell Viability Assay in HepG2 cells - 24 hour (AID 1224867); further: nearly all actives have a fitted effect of over 50% in size
Method in brief: (§5)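 Viability was tracked continuously by NanoLuc luminescence from prosubstrate reduced by living HepG2 cells, at successive time points over 40 h of compound exposure. Cells with reagent were preincubated 5 h at 37 °C before compound addition.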

[17] = qHTS RealTime-Glo MT Cell Viability Assay in HEK293 cells - 32 hour (AID 1224868)
Method in brief: (§6)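 Viability tracked continuously by luminescence as live cells reduce a prosubstrate for NanoLuc; HEK293 cells preincubated 5 h, compound-treated at 37 C, and read at 0, 8, 16, 24, 32 and 40 h.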

[18] = qHTS RealTime-Glo MT Cell Viability Assay in HEK293 cells - 16 hour (AID 1224872)
Method in brief: as §6

[19] = qHTS RealTime-Glo MT Cell Viability Assay in HEK293 cells - 40 hour (AID 1224874); conditions: RealTime-Glo luminescence; max response: hits give low values; further: nearly all actives have a fitted effect of over 50% in size
Method in brief: as §4

[20] = qHTS RealTime-Glo MT Cell Viability Assay in HepG2 cells - 32 hour (AID 1224877); further: nearly all actives have a fitted effect of over 55% in size
Method in brief: as §5
On the % scale 0 is the no-effect control and ±100 the full control effect.

CCCCc1nc2cccnc2n1Cc1ccc(-c2ccccc2-c2nnn[nH]2)cc1
inactive: Potency [1] | Potency [2] | Potency [3] | Potency [4] | Potency [5] | Potency [6] | Potency [7] | Potency [8] | Potency [9] | Potency [10] | Potency [11] | Potency [12]
active: Potency [13] 21.9 µM

CC(=O)[O][Al][O]C(C)=O
inactive: Potency [1] | Potency [2] | Potency [4] | Potency [14] | activity change, positive = activation [15] 1.12% | Potency [16] | Potency [17] | Potency [5] | Potency [6] | Potency [7] | Potency [18] | Potency [8] | max response [19] 6.93% | Potency [9] | Potency [10] | Potency [20] | Potency [11] | Potency [12] | Potency [13]

NC(N)=NCCC[C@H](N)C(=O)O
inactive: activity change, negative = cytotoxicity [1] -0.141% [at 6.97 µM] | activation (H2AX phosphorylation) [2] -0.995% [at 14 µM] | activity, negative = inhibition [14] 11% [at 8.39 µM] | activity change, positive = activation [15] 5.81% [at 8.39 µM] | activity change, negative = cytotoxicity [16] 3.74% [at 6.97 µM] | activity change, negative = cytotoxic [17] 5.15% [at 6.97 µM] | cytotoxicity [5] -14.4% [at 6.97 µM] | activity change, negative = cytotoxic [6] 2.25% [at 6.97 µM] | cytotoxicity increase [7] -21.8% [at 6.97 µM] | activity change, negative = cytotoxicity [18] 5.7% [at 6.97 µM] | viability change, negative = cytotoxic [8] 1.03% [at 6.97 µM] | max response [19] 2.97% | activity change [9] -20.5% [at 6.97 µM, hits give high values] | cytotoxicity [11] -6.35% [at 6.97 µM] | cytotoxicity increase [12] -3.66% [at 6.97 µM] | activity change, negative = cytotoxicity [13] 14% [at 6.97 µM]

CCN(CC)CCOC(=O)C(Cc1cccc2ccccc12)CC1CCCO1 (configuration not stated)
inactive: Potency [1] | Potency [2] | Potency [4] | Potency [16] | Potency [5] | Potency [6] | Potency [18] | Potency [8] | Potency [9] | Potency [11] | Potency [12]

CN1Cc2cc(C(=O)N3CCC(C4CCNCC4)CC3)ccc2NC(CC(=O)O)C1=O (configuration not stated)
inactive: Potency [1] | Potency [2] | Potency [4] | Potency [14] | activity change, positive = activation [15] 1.47% [at 42.5 µM] | Potency [17] | Potency [5] | Potency [6] | Potency [7] | Potency [18] | max response [19] 5.98% | Potency [9] | Potency [10] | Potency [20] | Potency [11] | Potency [12] | Potency [13]

NCC(=O)CCC(=O)O
inactive: Potency [1] | Potency [2] | Potency [4] | Potency [16] | Potency [17] | Potency [5] | Potency [6] | Potency [7] | Potency [18] | max response [19] 7.89% | Potency [9] | Potency [10] | Potency [20] | Potency [11] | Potency [12] | Potency [13]

O=P(O)(OCc1ccccc1)OCc1ccccc1
inactive: Potency [1] | Potency [2] | Potency [4] | Potency [16] | Potency [17] | Potency [5] | Potency [6] | Potency [18] | Potency [8] | max response [19] 2.99% | Potency [9] | Potency [20] | Potency [11] | Potency [12] | Potency [13]

CCCCO
inactive: Potency [1] | Potency [2] | Potency [4] | Potency [16] | Potency [17] | Potency [5] | Potency [6] | Potency [7] | Potency [18] | max response [19] 1.62% | Potency [9] | Potency [10] | Potency [11] | Potency [12] | Potency [13]
